Several values for one entry are separate records, joined by “and”; a condition that tells them apart may be missing. Equal entries are not always repeated. Inconclusive results are not listed. Unmarked numbers belong to inactive results. Activity calls are given as the source filed them. The call rests on the fitted dose curve; in most records, active means well fitted inhibition curve with a large enough effect; inconclusive means small, poorly fitted or top-dose-only effect; inactive means no such curve, though single readings can be large or run the other way.
Potency means the concentration at half of the fitted maximal effect.

The first assay has as its system Zika virus NS2B-NS3 protease (linked construct). As to the kind of experiment: Primary screen NINDS Rhodamine qHTS for Zika virus inhibitors (AID 1347160). Further: nearly all actives have a fitted effect of over 55% in size. On activity change, negative = inhibition: on the % scale 0 is the no-effect control and ±100 the full control effect. The settings on record: purified NS2B-NS3 protease, Rhodamine110 substrate fluorescence; series mostly up to 57.1 µM; activity change, negative = inhibition: at the top concentration. Put shortly:
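Percent inhibition, normalized to uninhibited and enzyme-free controls, is fitted to a 4-parameter Hill equation. Fluorescence change comes from a 15-min cleavage of 1.5 microM bis-peptide Rhodamine110 substrate by 25 nM linked NS2B-NS3 at room temperature.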
On the technique in general: In qHTS, concentration-response curves come from the screen itself.
With `O=c1[nH]cnc2c1ncn2[C@H]1CC[C@@H](CO)O1`, the compound was classed as inactive. On to `C=C1C(=O)[C@@]23C(CC[C@@H]1[C@H]2O)[C@@]12CO[C@]3(O)[C@@H](O)[C@@H]1C(C)(C)CC[C@@H]2O` (stereo partly specified), for which the outcome was inactive.

Turning to `COc1ncc(-c2ccc3nccc(-c4ccnnc4)c3c2)cc1NS(=O)(=O)c1ccc(F)cc1F`, the “activity change, negative = inhibition” value was -17.8%. On the same count and under the same terms, the figure for `CS(=O)c1ccc(-c2nc(-c3ccc(F)cc3)c(-c3ccncc3)[nH]2)cc1` (stereo unspecified) is 5.93%; for `COc1ccc2cc(-c3nc(-c4ccc(S(C)=O)cc4)[nH]c3-c3ccncc3)ccc2c1` (stereo unspecified) it is 5.96%; for `Cc1ccn(-c2ccc(-c3ncco3)cc2)c(=O)c1-c1ccc2nc(N)ncc2c1` it is -10.7%. As for `CNC1CCC(N(Cc2cccc(-c3ccncc3)c2)C(=O)c2sc3c(F)ccc(F)c3c2Cl)CC1` (stereo unspecified), the “activity change, negative = inhibition” value is 293%. Turning to `NC(=O)c1cccc2[nH]c(-c3ccc([C@H]4CCCN4)cc3F)nc12`, the “activity change, negative = inhibition” value is 10.6%.

Take `CC1(C)CCC(CN2CCN(c3ccc(C(=O)NS(=O)(=O)c4ccc(NCC5CCOCC5)c([N+](=O)[O-])c4)c(Oc4cnc5[nH]ccc5c4)c3)CC2)=C(c2ccc(Cl)cc2)C1`: the Potency is 3.98 µM (active).

Tested on in the next assay: not listed separately
Nature of the assay: Confirmatory screen NINDS Rhodamine qHTS for Zika virus inhibitors (AID 1347161). Further: nearly all actives have a fitted effect of over 60% in size.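 On activity change, negative = inhibition: purified Zika NS2B-NS3 protease with linked NS2B cofactor domain and Rhodamine110 peptide substrate; plate controls were no-inhibitor control for no effect and no-enzyme control for full effect.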 The settings on record: purified enzyme assay, Rhodamine110 substrate fluorescence, 15 min; series mostly up to 114 µM; activity change, negative = inhibition: at the top concentration. Put shortly:
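Purified linked NS2B-NS3 protease (NS2B hydrophilic domain joined to NS3 protease by flexible linker), 25 nM in 10 mM Tris-HCl pH 8.0, 0.01% Tween 20. Compounds titrated, 15 min preincubation at room temperature; 1.5 microM Rhodamine110 substrate, FITC fluorescence change over 15 min.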
With `O=c1c(O)c(-c2ccc(O)cc2)oc2cc(O)cc(O)c12`, the “activity change, negative = inhibition” value is 9.28% [at 64.7 µM]. As for `CS(=O)c1ccc(-c2nc(-c3ccc(F)cc3)c(-c3ccncc3)[nH]2)cc1` (stereo unspecified), the “activity change, negative = inhibition” value is -34.8%. As for `CC1CCC(C(=O)N(c2cc(C#CC(C)(C)C)sc2C(=O)O)C2CCC(O)CC2)CC1` (stereo unspecified), the Potency was 5.53 µM (active). On the same count and under the same terms, in the case of `Cc1ccn(-c2ccc(-c3ncco3)cc2)c(=O)c1-c1ccc2nc(N)ncc2c1` it was 49.3 µM (active).

Regarding `NC(=O)c1cccc2[nH]c(-c3ccc([C@H]4CCCN4)cc3F)nc12`, the “activity change, negative = inhibition” value is -31.9%.

`CC1(C)CCC(CN2CCN(c3ccc(C(=O)NS(=O)(=O)c4ccc(NCC5CCOCC5)c([N+](=O)[O-])c4)c(Oc4cnc5[nH]ccc5c4)c3)CC2)=C(c2ccc(Cl)cc2)C1`: the Potency was 1.24 µM (active) and 857 nM (active). Turning to `O=C(O)c1c(Cl)c(Cl)c(Cl)c(Cl)c1-c1c2cc(I)c(=O)c(I)c-2oc2c(I)c(O)c(I)cc12`, the “activity change, negative = inhibition” value is 2.3%.
